Rows were chosen to be rich in hits. Some 12% of all compounds tested hit in one or more screens of this group.
FMDV antiviral: antivirals against foot and mouth disease virus; FMDV antiviral cell-based qHTS; Potency, µM (doses to about 57.9 µM), for inactives: top-dose activity change, negative = inhibition, actives largely listed as inhibitors; 410,000 compounds, 1.2% hits; calls by dose curve; tested in HEK293T cells; further: read-out not given here; potency means the concentration at half of the fitted maximal effect; on the % scale 0 is the no-effect control and ±100 the full control effect; nearly all actives have a fitted effect of over 45% in size
Shiga toxin inh: inhibitors of Shiga toxin in Vero cells; 290,000 compounds, 9.2% hits; inhibition, % at 38.7 µM; AID 2315; Vero cells, Shiga toxin protein synthesis inhibition reporter; in the data active means inhibition mostly above about 28%, no sharp cut-off; inactive means mostly below about 43%; further: 0% is about no effect
CHX counter: counter-screen for Shiga toxin inhibitors: cycloheximide protein synthesis inhibition; cell reporter, cycloheximide protein synthesis inhibition counterscreen; max response, %; 300,000 compounds, 12% hits; in the data active means max response mostly above about 13%, no sharp cut-off; inactive means mostly below about 14%; further: read at 38.3 µM for the half of the compounds with a filed dose; 0% is about no effect
Sm TGR block: inhibitors of Schistosoma mansoni thioredoxin glutathione reductase. 360,000 compounds, 3% hits. Potency, µM (top dose mostly 114 µM), inactives show at the highest dose activity change, negative = inhibition, usual class: inhibitors. purified TGR, DTNB reduction, TNB absorbance 405 nm; active means well fitted inhibition curve with a large enough effect; inconclusive means small, poorly fitted or top-dose-only effect; inactive means no such curve, though single readings can be large or run the other way; further: potency means the concentration at half of the fitted maximal effect; on the % scale 0 is the no-effect control and ±100 the full control effect; nearly all actives have a fitted effect of over 60% in size
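Kinetic colorimetric format: TGR-catalysed, NADPH-driven DTNB reduction monitored via TNB absorbance. Enzyme dispensed at 20 nM; compound exposure 15 min at room temperature before reaction start.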
* = called active by the depositor; i = inactive; u = inconclusive; x = no result given; [ ] = another dose, or the depositor's remark.

SMILES | FMDV antiviral | Shiga toxin inh | CHX counter | Sm TGR block
CCOC(=O)C1CCCN(C(=O)c2cnn(-c3ncc4c(n3)-c3ccccc3CC4)c2C)C1 (stereo not given) | 15.6% | x | x | x
Cn1c(C(C#N)C2=C(Cl)C(=O)N(c3ccccc3)C2=O)nc2ccccc21 (stereo not given) | x | 5.9 | 8.1 | 44.7µM*
CC(=O)N1c2ccc(S(=O)(=O)NCC3CCC(C(=O)Nc4cccc(C)n4)CC3)cc2CC1C (stereo not given) | 22.4µM* | 1.5 | -13.7 | 5.4%
Cc1ccc(OCC(=O)NCC(c2ccc(Cl)cc2)N2CCCCC2)cc1 (stereo not given) | -20.1% | x | x | -3.2%
Nc1cccc(C(=O)Nc2ccc3nc(-c4cccnc4)[nH]c3c2)c1 | u | -5.0 | -3.4 | -4.3%
Cc1ccc2nsnc2c1NS(=O)(=O)c1c(C)ccc2nsnc12 | 104.2% | -7.5 | -2.5 | u
O=C(/C=C/c1ccco1)N1CCN(S(=O)(=O)c2cccs2)CC1 | -26.2% | 14.9 | -1.8 | 3.55µM*
Cc1ccc(NC(=O)Cn2cc(S(=O)(=O)Cc3ccc(F)cc3)c3ccccc32)cc1Cl | -15.2% | x | x | 0.8%
Cc1ccc(NC(=O)Nc2cccs2)c(Cl)c1 | 27.3% | 107.2* | 56.8* | 5.2%
Cc1cc(NC(=O)c2ccccc2)ncc1NC(=O)c1cccs1 | 76.4% | 123.9* | 40.2* | x
CCOc1ccc2nc(SCC(=O)NCc3ccco3)sc2c1 | 4.9% | 44.5 | 18.3* | -32.1%
O=C(CC1SC(=Nc2ccccc2)N(Cc2ccccn2)C1=O)Nc1ccc(Br)cc1 (stereo not given) | 16.6% | 47.8* | 19.5* | -0.2%
CC(C)NC(=O)NC(=O)CSc1nnc(COc2ccccc2F)n1C(C)C1CC2CCC1C2 (stereo not given) | 28.2µM* | 17.6 | -2.4 | 4.6%
O=[N+]([O-])c1cc(S(=O)(=O)/N=C(/c2ccccc2)N2CCOCC2)ccc1Cl | 0.0% | -4.1 | 6.0 | 44.7µM*
CCCCCCCC/C=C\CCCCCCCC(=O)OCC(CO)OC(=O)CCCCCCC/C=C\CCCCCCCC (stereo not given) | 5.0%[6.7 µM] | x | x | x
CCOC(=O)N1CCC(NC(=O)c2ccc3c(c2)N(Cc2ccc(Cl)cc2)C(=O)c2ccccc2S3=O)CC1 (stereo not given) | -26.5% | x | x | 0.5%
CCCn1cccc(C(=O)Nc2ccc(OC)cc2)c1=O | 4.9% | 53.4 | 22.2* | -30.6%
Cc1ccc(S(=O)(=O)c2cc3c(=O)n4ccccc4nc3n(CCCN3CCOCC3)c2=N)cc1C | -0.6% | -7.0 | -5.0 | 2.1%
COc1cccc2cc(C(=O)Nc3ccccc3C)/c(=N/O)oc12 | 22.2% | 89.3* | 27.9* | 3.4%
O=C(NCc1ccc(F)cc1)C(=O)NCC(c1cccs1)S(=O)(=O)c1cccs1 (stereo not given) | u | x | x | 25.1µM*
c1ccc(-c2csc(-c3ccncc3)n2)cc1 | 32.0% | 55.0* | 30.7* | -3.1%[57.1 µM]
CCc1ccccc1N(C)C(=O)c1cc2c(=O)oc3ccccc3c2s1 | u | x | x | 9.5%
O=C(Nc1cccs1)Nc1cccnc1Cl | 17.6% | 58.9* | 60.4* | -19.3%
COc1ccc(C(Nc2ccccc2)P(=O)(Oc2ccccc2)Oc2ccccc2)cc1 (stereo not given) | -0.7% | 56.5* | 27.7* | -11.0%
O=C(CCCNc1ccccc1)N/N=C/c1cccs1 | 54.8% | -2.7 | -4.2 | 13.9%
SMILES | FMDV antiviral | Shiga toxin inh | CHX counter | Sm TGR block
Cc1cccc(CCNC(=O)C2CCN(c3nc4ccccc4nc3C(F)(F)F)CC2)c1 | -12.0% | x | x | 7.0%
COc1ccc(S(=O)(=O)N=C2C=C(C)C(=O)C(C)=C2)cc1 | 40.5% | -15.5 | -2.5 | 31.6µM*
CCc1ccc(CNC(=O)CCCN2C(=O)c3cccnc3Oc3ccc(Cl)cc32)cc1 | -21.5% | x | x | 1.9%
Cc1oc(-c2cccc(Cl)c2)nc1CSc1nc2c(c(=O)[nH]1)CCC2 | -6.1% | 26.9 | 0.9 | -0.3%
CCOC(=O)c1oc2cccc(O)c2c1CN1CCOCC1 | -27.9% | -16.5 | -2.5 | 8.6%
COc1ccccc1CNC(=O)c1cnc2sc(N3CCCCCC3)nn2c1=O | -24.5% | x | x | -5.4%
Cc1cccc(OCc2nc(CC(=O)Nc3ccc(C)c(C)c3)cs2)c1 | 2.9% | x | x | 1.5%
N/C(=N\OC(=O)COc1ccc(Br)cc1Cl)c1cccnc1 | 17.8% | 92.5* | 45.3* | -5.5%
O=C(CCc1nnc(CCCCc2ccccc2)o1)N1CCC(N2CCCC2)CC1 | 7.1% | 12.1 | -6.9 | -5.7%
O=C(Nc1cccs1)Nc1ccccc1Cl | -4.2% | 77.8* | 75.3* | -18.4%
O=C(O)CCc1ccc(-c2cccs2)n1NC(=O)c1ccco1 | -21.9% | -5.1 | -2.3 | u
COc1cccc(C(=O)NCC2Cc3cccc(-c4cccnc4)c3O2)c1 (stereo not given) | 23.0% | x | x | x
O=C(CSCc1nc2ccccc2[nH]1)N1CCN(c2ccc(F)cc2)CC1 | 35.5µM* | 12.0 | 8.9 | u
Cc1nc(-c2ccc(O)c(O)c2)cs1 | 12.7% | -7.6 | -1.0 | u
O=C1c2ccccc2C(=O)N1CCc1csc(-c2ccccc2)n1 | -0.4% | 35.8* | 18.2* | 9.4%
CCOC(=O)c1cc(-c2ccccc2)n(CCCC(=O)Nc2cc(C)ccc2OC)c1C | -17.7% | x | x | 19.4%
CC(C)=CCc1c(O)cc2c(c1O)C(=O)CC(c1ccccc1)O2 (stereo not given) | -18.7% | x | x | x
C/[N+]([O-])=C\CC(=O)c1ccc(-c2ccccc2)cc1 | 13.9% | 20.0 | 24.5* | u
COc1ccccc1C1CN(Cc2c(C)nn(C)c2Cl)Cc2ccccc2O1 (stereo not given) | -8.9% | x | x | x
COCCN1CC(CNC(=O)c2cc(COc3ccccc3SC)on2)CC1=O (stereo not given) | 13.2% | 20.1 | 12.3* | -22.5%
CC(C)(C)C(=O)Cn1c(=O)n(-c2ccc(Cl)cc2)c(=O)c2c3c(sc21)CCCC3 | -23.7% | x | x | 5.8%
CCc1ccc(NC(=O)CCCc2nc(-c3ccco3)no2)cc1 | 9.2% | x | x | -2.0%
O=c1[nH]c2ccccc2nc1/C=C/c1ccccc1 | 37.6% | 58.9* | 44.9* | -5.7%
Cc1nnc(N2CCC(C(=O)NCCC(C)C)CC2)c2nn(-c3ccc(Cl)cc3)c(C)c12 | -9.5% | x | x | -0.4%
CS(=O)(=O)NN1C(=O)c2ccccc2NC1c1ccccc1O (stereo not given) | 9.5% | -3.2 | -2.7 | -0.9%
SMILES | FMDV antiviral | Shiga toxin inh | CHX counter | Sm TGR block
Cc1cccc(OCC(=O)Nc2ccccc2C(=O)OCc2cc(=O)n3nc(C)sc3n2)c1 | -1.4% | x | x | 5.2%
CCOc1ccc(NC(=O)CSCC(=O)O)cc1 | -5.1% | -16.0 | 12.5 | -20.8%
C=CCSc1nc(N)c(C#N)c(-c2ccccc2)c1C#N | -7.7% | -9.6 | -5.5 | -14.1%
CC(C)(C)c1ccc(-c2nnc3sc(-c4ccncc4)nn23)cc1 | -5.3% | 34.2 | 14.2* | 7.6%
COCCCNC(=S)N/N=C/c1ccc(O)cc1O | -1.6% | 32.4 | 11.7 | -8.2%
N#CC(C#N)=C1C(=O)N(CCN2CCOCC2)c2ccccc21 | -28.9% | -18.6 | -1.7 | 3.55µM*
CCOC(=O)c1cnc2ccc(C)cc2c1Sc1ccccc1 | 13.4% | 61.7* | 33.9* | u
